Of roughly 6,500 targets only a part is listed; those with a hit were picked by preference. About 2% of all pairs of compound and target were hits.
Each target was assayed with COC(=O)C#Cc1ccccc1 [methyl 3-phenylpropiolate] (assay: log2 ratio of iodoacetamide-alkyne labeling of the cysteine site, DMSO over compound (competition); higher = stronger covalent engagement of the cysteine by the compound, active = 1 or more). Settings: 500 µM; treatment time 1 h; system: HEK293T cell lysate.
Summary of the method: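 HEK293T lysate at 2 mg/mL was treated with vehicle or electrophile (500 µM) for 1 h at ambient temperature, then labelled with iodoacetamide alkyne (1 h), clicked to sCIP-TMT reagents, pooled, digested with trypsin overnight at 37 °C, enriched on streptavidin and eluted with acid. Peptides were analysed by Orbitrap Eclipse LC-MS/MS with FAIMS and quantified in FragPipe, using duplicate channels and three replicates, with cysteines quantified in only one replicate excluded. The log2 competition ratio for each cysteine is the mean control-channel reporter intensity divided by the mean compound-channel reporter intensity.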

UniProt P54132, sequence (P54132 whole entry, looked up): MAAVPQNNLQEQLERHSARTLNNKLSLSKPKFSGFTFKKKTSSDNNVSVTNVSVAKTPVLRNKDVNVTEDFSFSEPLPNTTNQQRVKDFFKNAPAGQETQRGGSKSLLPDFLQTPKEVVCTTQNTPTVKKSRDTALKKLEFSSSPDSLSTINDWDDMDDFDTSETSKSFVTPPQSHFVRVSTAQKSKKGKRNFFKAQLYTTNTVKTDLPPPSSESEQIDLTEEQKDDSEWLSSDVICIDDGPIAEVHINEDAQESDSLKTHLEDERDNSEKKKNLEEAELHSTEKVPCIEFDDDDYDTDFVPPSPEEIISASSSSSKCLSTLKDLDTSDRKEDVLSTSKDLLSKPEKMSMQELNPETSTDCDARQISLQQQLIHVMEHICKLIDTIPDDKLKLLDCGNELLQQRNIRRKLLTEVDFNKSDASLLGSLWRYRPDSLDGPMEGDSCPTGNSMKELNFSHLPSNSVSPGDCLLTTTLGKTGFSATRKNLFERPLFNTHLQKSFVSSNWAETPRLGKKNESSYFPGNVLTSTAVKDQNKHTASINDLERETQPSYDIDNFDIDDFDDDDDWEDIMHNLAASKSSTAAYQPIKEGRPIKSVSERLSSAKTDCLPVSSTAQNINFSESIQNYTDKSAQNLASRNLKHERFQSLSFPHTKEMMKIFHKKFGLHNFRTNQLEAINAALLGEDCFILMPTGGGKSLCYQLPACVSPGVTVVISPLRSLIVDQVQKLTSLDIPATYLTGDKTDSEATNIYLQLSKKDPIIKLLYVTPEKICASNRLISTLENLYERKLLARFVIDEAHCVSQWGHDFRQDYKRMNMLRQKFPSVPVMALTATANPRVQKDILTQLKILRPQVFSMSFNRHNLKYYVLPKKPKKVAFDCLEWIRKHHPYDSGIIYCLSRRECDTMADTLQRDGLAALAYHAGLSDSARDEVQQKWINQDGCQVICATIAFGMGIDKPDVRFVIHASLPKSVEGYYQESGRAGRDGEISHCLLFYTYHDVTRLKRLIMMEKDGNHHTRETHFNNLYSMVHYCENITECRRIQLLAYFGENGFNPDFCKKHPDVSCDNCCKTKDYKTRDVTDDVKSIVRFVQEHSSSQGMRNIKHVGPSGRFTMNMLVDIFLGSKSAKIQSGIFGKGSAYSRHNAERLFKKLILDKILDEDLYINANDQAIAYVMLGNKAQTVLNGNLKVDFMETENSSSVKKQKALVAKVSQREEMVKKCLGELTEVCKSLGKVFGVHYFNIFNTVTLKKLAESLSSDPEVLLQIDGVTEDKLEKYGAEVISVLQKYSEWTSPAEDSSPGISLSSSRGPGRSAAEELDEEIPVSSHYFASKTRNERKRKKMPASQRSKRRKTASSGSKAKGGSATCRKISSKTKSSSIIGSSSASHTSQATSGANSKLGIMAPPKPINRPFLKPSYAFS
UniProt Q01518, sequence (Q01518 whole entry): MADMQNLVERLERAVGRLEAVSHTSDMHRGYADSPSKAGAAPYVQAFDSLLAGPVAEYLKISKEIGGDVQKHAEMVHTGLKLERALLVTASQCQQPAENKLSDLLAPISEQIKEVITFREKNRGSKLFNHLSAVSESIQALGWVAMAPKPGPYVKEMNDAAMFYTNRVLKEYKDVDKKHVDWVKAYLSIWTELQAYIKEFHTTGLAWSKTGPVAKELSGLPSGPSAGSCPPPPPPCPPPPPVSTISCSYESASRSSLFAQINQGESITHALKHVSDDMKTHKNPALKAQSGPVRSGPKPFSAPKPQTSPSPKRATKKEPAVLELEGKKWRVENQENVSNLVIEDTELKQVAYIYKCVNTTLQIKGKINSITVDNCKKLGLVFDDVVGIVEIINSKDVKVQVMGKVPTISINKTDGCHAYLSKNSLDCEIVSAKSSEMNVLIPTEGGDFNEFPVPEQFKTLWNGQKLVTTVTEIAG
UniProt Q06587, sequence (Q06587 whole entry, looked up): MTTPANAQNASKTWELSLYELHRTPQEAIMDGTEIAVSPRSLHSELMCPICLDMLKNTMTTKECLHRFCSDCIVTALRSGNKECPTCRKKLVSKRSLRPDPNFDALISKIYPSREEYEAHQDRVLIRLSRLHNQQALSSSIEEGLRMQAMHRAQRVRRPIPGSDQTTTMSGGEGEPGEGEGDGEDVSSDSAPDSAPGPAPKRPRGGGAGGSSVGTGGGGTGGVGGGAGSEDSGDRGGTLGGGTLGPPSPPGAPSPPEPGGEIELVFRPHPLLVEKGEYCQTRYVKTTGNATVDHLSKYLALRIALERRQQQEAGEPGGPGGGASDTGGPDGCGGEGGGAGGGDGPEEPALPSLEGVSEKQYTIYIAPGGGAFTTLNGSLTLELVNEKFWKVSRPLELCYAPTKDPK
UniProt P56192, sequence (P56192 whole entry, looked up): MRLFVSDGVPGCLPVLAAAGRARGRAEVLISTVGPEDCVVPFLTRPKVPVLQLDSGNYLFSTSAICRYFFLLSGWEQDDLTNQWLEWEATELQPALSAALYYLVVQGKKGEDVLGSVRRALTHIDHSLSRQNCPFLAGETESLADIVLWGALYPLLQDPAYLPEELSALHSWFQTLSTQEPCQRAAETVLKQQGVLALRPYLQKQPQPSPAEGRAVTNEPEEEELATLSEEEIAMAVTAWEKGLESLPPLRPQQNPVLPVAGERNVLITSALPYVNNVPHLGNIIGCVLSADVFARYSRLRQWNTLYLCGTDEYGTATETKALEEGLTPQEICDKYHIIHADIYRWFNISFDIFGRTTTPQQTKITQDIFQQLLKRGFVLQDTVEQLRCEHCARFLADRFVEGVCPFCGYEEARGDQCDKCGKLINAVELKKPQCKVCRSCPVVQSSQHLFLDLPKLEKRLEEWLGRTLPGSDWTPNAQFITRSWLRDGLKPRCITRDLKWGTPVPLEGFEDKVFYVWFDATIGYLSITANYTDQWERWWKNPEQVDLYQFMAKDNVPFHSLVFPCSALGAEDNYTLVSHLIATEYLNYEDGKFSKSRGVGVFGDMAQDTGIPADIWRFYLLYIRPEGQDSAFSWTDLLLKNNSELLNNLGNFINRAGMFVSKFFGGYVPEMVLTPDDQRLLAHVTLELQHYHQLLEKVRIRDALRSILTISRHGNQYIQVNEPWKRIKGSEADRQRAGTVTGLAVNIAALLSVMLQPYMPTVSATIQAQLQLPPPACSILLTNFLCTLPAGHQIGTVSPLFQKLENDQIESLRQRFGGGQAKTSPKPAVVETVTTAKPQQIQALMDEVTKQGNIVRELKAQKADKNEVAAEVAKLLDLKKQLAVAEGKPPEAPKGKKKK
UniProt P54278, sequence (P54278 whole entry, looked up): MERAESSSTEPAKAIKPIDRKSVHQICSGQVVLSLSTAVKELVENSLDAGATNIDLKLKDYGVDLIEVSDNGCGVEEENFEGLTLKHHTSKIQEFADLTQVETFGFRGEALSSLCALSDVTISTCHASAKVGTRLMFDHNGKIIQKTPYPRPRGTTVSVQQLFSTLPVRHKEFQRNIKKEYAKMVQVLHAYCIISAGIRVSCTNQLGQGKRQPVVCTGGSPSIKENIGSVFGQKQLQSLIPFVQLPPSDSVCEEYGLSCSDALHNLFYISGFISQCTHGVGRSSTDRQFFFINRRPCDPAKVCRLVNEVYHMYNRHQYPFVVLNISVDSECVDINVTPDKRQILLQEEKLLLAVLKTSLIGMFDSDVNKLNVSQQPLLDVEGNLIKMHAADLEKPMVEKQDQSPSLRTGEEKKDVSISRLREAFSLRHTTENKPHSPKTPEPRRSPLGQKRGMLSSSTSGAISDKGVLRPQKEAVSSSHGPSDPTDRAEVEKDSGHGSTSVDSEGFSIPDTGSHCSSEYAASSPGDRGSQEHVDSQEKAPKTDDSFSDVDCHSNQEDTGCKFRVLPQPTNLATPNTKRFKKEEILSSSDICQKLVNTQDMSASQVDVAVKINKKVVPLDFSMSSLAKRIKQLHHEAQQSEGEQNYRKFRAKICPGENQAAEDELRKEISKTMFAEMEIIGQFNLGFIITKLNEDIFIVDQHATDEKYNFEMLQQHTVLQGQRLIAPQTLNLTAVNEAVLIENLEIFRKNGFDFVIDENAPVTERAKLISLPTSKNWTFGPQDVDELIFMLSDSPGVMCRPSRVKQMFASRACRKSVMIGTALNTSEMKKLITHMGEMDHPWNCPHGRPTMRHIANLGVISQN
UniProt P56277, sequence (P56277 whole entry): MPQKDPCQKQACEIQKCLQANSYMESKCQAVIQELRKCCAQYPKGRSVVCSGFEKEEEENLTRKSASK
UniProt Q10567, sequence (Q10567 whole entry, looked up): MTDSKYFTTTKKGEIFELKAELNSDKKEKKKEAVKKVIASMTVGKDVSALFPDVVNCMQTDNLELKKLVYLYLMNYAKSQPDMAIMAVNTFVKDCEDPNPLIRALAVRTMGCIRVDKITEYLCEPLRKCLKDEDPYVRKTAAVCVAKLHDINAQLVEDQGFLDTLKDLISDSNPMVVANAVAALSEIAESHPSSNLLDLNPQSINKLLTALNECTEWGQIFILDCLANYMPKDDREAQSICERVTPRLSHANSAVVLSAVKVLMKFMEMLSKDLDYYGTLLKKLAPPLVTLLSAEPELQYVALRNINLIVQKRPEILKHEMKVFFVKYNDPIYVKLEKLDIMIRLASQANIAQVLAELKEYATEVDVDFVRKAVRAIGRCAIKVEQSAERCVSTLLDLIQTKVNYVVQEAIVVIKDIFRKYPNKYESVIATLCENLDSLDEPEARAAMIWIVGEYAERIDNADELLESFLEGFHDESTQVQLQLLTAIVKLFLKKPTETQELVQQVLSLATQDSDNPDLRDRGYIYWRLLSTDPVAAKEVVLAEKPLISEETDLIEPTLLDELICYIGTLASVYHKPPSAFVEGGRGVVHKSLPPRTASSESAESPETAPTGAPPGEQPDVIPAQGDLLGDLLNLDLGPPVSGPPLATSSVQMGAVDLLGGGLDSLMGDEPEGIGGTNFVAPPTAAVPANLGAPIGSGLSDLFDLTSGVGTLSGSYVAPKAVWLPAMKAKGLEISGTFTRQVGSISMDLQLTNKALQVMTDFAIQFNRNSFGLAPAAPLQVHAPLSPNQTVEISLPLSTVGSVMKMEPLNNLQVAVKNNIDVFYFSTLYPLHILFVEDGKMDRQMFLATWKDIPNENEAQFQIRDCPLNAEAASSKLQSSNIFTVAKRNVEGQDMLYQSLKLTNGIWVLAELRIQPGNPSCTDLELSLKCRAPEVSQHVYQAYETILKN

Target	log2 ratio of iodoacetamide-alkyne labeling
UniProt P61163_C34	0.205 (inactive)
PMPCA C466 (UniProt Q10713)	0.00592 (inactive)
CMC4 C12 (UniProt P56277)	1.14 (active)
MTA1 C229 (UniProt Q13330)	0.124 (inactive)
MORC3 C619 (UniProt Q14149)	0.279 (inactive)
PPA1 C114 (UniProt Q15181)	-0.223 (inactive)
GTF2I C80 (UniProt P78347)	0.0358 (inactive)
NUP98 C1590 (UniProt P52948)	0.601 (inactive)
PMS2 C798 (UniProt P54278)	-0.143 (inactive)
UniProt Q12905_C271	0.137 (inactive)
RPL7A C174 (UniProt P62424)	-0.0802 (inactive)
RING1 C69 (UniProt Q06587)	0.171 (inactive)
UniProt P78527_C3281	0.287 (inactive)
MARS C12 (UniProt P56192)	0.428 (inactive)
DOCK11 C409 (UniProt Q5JSL3)	-0.0544 (inactive)
P86790_C358 (UniProt P86791+P86790)	0.213 (inactive)
EXOSC7 C85 (UniProt Q15024)	-0.0747 (inactive)
BLM C704 (UniProt P54132)	0.6 (inactive)

Target	log2 ratio of iodoacetamide-alkyne labeling
PITRM1 C313 (UniProt Q5JRX3)	0.195 (inactive)
CNBP C140 (UniProt P62633)	0.134 (inactive)
CBX2 C340 (UniProt Q14781)	0.654 (inactive)
UniProt Q5H9R7_C467	0.103 (inactive)
CLTC C870 (UniProt Q00610)	0.621 (inactive)
TLE3 C528 (UniProt Q04726)	1.34 (active)
ATP2C1 C162 (UniProt P98194)	0.0772 (inactive)
DYNC1H1 C4216 (UniProt Q14204)	0.162 (inactive)
NFKB2 C57 (UniProt Q00653)	1.24 (active)
CAP1 C93 (UniProt Q01518)	0.152 (inactive)
UniProt Q02040_C542	0.763 (inactive)
SEC24C C433 (UniProt P53992)	1.1 (active)
STX5 C68 (UniProt Q13190)	0.4 (inactive)
TRIM28 C717 (UniProt Q13263)	-0.00982 (inactive)
FOXK1 C439 (UniProt P85037)	0.622 (inactive)
TCOF1 C1298 (UniProt Q13428)	0.666 (inactive)
AP1B1 C129 (UniProt Q10567)	0.414 (inactive)
FOXK1 C665 (UniProt P85037)	0.531 (inactive)

Source: the supplement of paper PMC11006884
